Several values for one entry are separate records, joined by “and”; a condition that tells them apart may be missing. Equal values may be shown once.
experiment: yeast AGP1-GFP fluorescence change, single-dose confirmation – cell-based, flow cytometry, S. cerevisiae, cherry pick set 3 (AID 504334);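 also: median GFP fluorescence per well by flow cytometry over the all cells gate; ratio of sample to mean DMSO control signal so DMSO = 100% not 0%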; conditions: S. cerevisiae AGP1-GFP strain, 3 h, at 10 µM, stronger effect = higher value;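 active = response relative to DMSO over 150%; inconclusive = yeast strain with under 70 recorded events; inactive = the rest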

Percent response vs DMSO, inactive:
CC(=O)Nc1ccc(-c2nc3cc(Cl)ccc3o2)cc1 96.1%, O=C(Nc1cccc(Cl)c1)ON=C1c2ccccc2-c2ccccc21 99.1%, CC(=O)NC(C)c1cc(Cl)c2cccnc2c1O (centres undefined) 102%, COc1ccccc1Nc1nc(NCCC(C)C)nc(N)c1[N+](=O)[O-] 104%, COc1ccc(OC)c(N/C(C)=C/C(=O)c2ccccc2)c1 99.8%, COc1ccccc1-c1cc(C(F)(F)F)nc(S(C)(=O)=O)n1 130%, COc1cccc(NC(=O)CC(C)=O)c1 98.8%, COCCNc1nc(N)c([N+](=O)[O-])c(Nc2ccc(F)cc2)n1 101%, Cc1ccc(-c2cc(C(F)F)nc(S(C)(=O)=O)n2)cc1 110%, NC(=O)COc1cccc2cccnc12 98.1%, CCOC(=O)CS(=O)(=O)c1nc(-c2ccccc2)cc(C(F)(F)F)n1 122%, Nc1cc(C(=O)O)c(N)c2c1C(=O)c1ccccc1C2=O 102%, O=C(O)c1ccc2cccc(O)c2n1 103%, CCc1c(C)nc2c(OC)cccc2c1Cl 99.4%, COc1ccccc1OCc1cc(C(=O)N2CCN(C)C(c3ccccc3)C2)no1 (centres undefined) 98.8%, COCC(C)NC(=O)CCS(=O)(=O)c1nc(-c2ccc(OC)cc2)cc(C(F)(F)F)n1 (centres undefined) 98.4% and 101%, CS(=O)(=O)c1nc(-c2ccc(F)cc2)cc(C(F)(F)F)n1 114%, COc1cccc(N/C(C)=C/C(=O)c2ccc(Br)cc2)c1 101%, C/C(=N\NC(=O)c1cccc2ccccc12)c1cccnc1 99.4%

From PubChem BioAssay AID504334 (NMMLSC, 2011)
